The values below come from PubChem BioAssay (EPA / NIEHS).

The structures appear in SMILES notation. More than one record can exist for a structure, and the calls need not agree. Active and inactive are the calls of the source. How the source made its calls: active means hit-call score of the fitted dose curve at least 0.9, where 1 is the maximum; inactive means score below 0.9.

Holding throughout (conditions): mRNA level, 48 h; actives raise or lower the signal
Read-out in test [1]: Nuclear factor NF-kappa-B p105 subunit (Homo sapiens) (UniProt P19838)
The test can be described thus: LTEA_HepaRG_NFKB1: Life Technologies and Expression Analysis (LTEA) Assay for Nuclear Factor Kappa B Subunit 1 (NFKB1) using HepaRG (AID 2283521).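 Further: TaqMan qRT-PCR transcript normalised to ACTB GAPDH and POLR2A housekeeping genes.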 The essentials:
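Differentiated human HepaRG cells in serum-free induction medium with 0.5% DMSO were exposed for 48 h to eight half-log concentrations, top 100 uM, in duplicate. NFKB1 mRNA measured by Fluidigm TaqMan qRT-PCR, normalised to ACTB, GAPDH and POLR2A; bidirectional fit versus DMSO.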

Read-out in test [2]: Protein phosphatase 2A (PPP2R4), PTPA (gene 5524)
The test can be described thus: LTEA_HepaRG_PPP2R4: Life Technologies and Expression Analysis (LTEA) Assay for Protein phosphatase 2A (PPP2R4) using HepaRG (AID 2283522). In outline:
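Differentiated human HepaRG cells in serum-free induction medium were exposed 48 h to 8 concentrations (top 100 µM, half-log steps, duplicate) in 0.5% DMSO. PPP2R4 mRNA was measured by TaqMan qRT-PCR, normalised to ACTB, GAPDH and POLR2A, and fitted bidirectionally versus DMSO.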

Read-out in test [3]: Phosphatase and tensin (PTEN), PTEN (gene 5728)
The test can be described thus: LTEA_HepaRG_PTEN: Life Technologies and Expression Analysis (LTEA) Assay for Phosphatase and tensin (PTEN) using HepaRG (AID 2283523). The essentials:
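HepaRG cells, 48 h after plating, exposed in duplicate for 48 h in serum-free induction medium to 8 half-log concentrations up to 100 uM (0.5% DMSO). PTEN mRNA by qRT-PCR, normalized to ACTB, GAPDH, POLR2A; bidirectional fit versus DMSO.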

Read-out in test [4]: solute carrier (SLC22A1), SLC22A1 (gene 6580)
The test can be described thus: LTEA_HepaRG_SLC22A1: Life Technologies and Expression Analysis (LTEA) Assay for solute carrier (SLC22A1) using HepaRG (AID 2283524). The essentials: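 Differentiated human HepaRG cells in serum-free induction medium, exposed 48 h in duplicate to 8-point half-log series from 100 µM top in 0.5% DMSO. SLC22A1 mRNA by TaqMan qRT-PCR normalized to ACTB, GAPDH, POLR2A; bidirectional fit versus DMSO.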

Read-out in test [5]: Pyruvate Dehydrogenase Kinase 4 (PDK4), PDK4 (gene 5166)
The test can be described thus: LTEA_HepaRG_PDK4: Life Technologies and Expression Analysis (LTEA) Assay for Pyruvate Dehydrogenase Kinase 4 (PDK4) using HepaRG (AID 2283525). In outline:
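HepaRG cells plated 48 h, then switched to serum-free induction medium and exposed in duplicate for 48 h to 8 half-log concentrations from 100 uM in 0.5% DMSO. PDK4 mRNA measured by qRT-PCR, normalized to ACTB, GAPDH and POLR2A; bidirectional fit versus DMSO.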

Read-out in test [6]: NAD(P)H dehydrogenase [quinone] 1 (NQO1), NQO1 (gene 1728)
The test can be described thus: LTEA_HepaRG_NQO1: Life Technologies and Expression Analysis (LTEA) Assay for NAD(P)H dehydrogenase [quinone] 1 (NQO1) using HepaRG (AID 2283526). The essentials:
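Differentiated human HepaRG cells in serum-free induction medium, dosed in duplicate for 48 h at 8 half-log concentrations up to 100 uM in 0.5% DMSO. NQO1 mRNA by qRT-PCR normalized to ACTB, GAPDH, POLR2A; bidirectional fit versus DMSO baseline.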

Read-out in test [7]: Nuclear factor erythroid 2-related factor 2 (Homo sapiens) (UniProt Q16236)
The test can be described thus: LTEA_HepaRG_NFE2L2: Life Technologies and Expression Analysis (LTEA) Assay for Nuclear factor erythroid 2-related factor 2 (NFE2L2) Transcription Factor using HepaRG (AID 2283527).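 On outcome: TaqMan qRT-PCR transcript level normalised to ACTB GAPDH and POLR2A housekeeping genes.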 The essentials: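 Differentiated human HepaRG cells, serum-free induction medium, exposed 48 h in duplicate to eight half-log concentrations up to 100 uM in 0.5% DMSO. NFE2L2 mRNA by Fluidigm TaqMan qRT-PCR, normalised to ACTB, GAPDH, POLR2A; bidirectional change versus DMSO.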

Read-out in test [8]: succinate dehydrogenase complex iron sulfur subunit B (SDHB), SDHB (gene 6390)
The test can be described thus: LTEA_HepaRG_SDHB: Life Technologies and Expression Analysis (LTEA) Assay for succinate dehydrogenase complex iron sulfur subunit B (SDHB) using HepaRG (AID 2283528). The essentials:
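HepaRG cells (~100,000/well, plated 48 h) exposed in duplicate for 48 h in serum-free induction medium to 8-point half-log series from 100 uM in 0.5% DMSO; mRNA by qRT-PCR normalised to ACTB, GAPDH, POLR2A; bidirectional fit versus DMSO.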

Read-out in test [9]: Signal transducer and activator of transcription 3 (Homo sapiens) (UniProt P40763)
The test can be described thus: LTEA_HepaRG_STAT3: Life Technologies and Expression Analysis (LTEA) Assay for Signal transducer and activator of transcription (STAT3) using HepaRG (AID 2283529). In outline:
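Differentiated HepaRG cells, serum-free induction medium, dosed 48 h in duplicate, 8 half-log concentrations from 100 uM in 0.5% DMSO. STAT3 mRNA by qRT-PCR, normalised to ACTB, GAPDH, POLR2A; bidirectional fit versus DMSO.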

Read-out in test [10]: solute carrier (SLCO1B1), SLCO1B1 (gene 10599)
The test can be described thus: LTEA_HepaRG_SLCO1B1: Life Technologies and Expression Analysis (LTEA) Assay for solute carrier (SLCO1B1) using HepaRG (AID 2283530). In outline:
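Gain or loss of SLCO1B1 mRNA is fitted against the 0.5% DMSO vehicle in human HepaRG liver cells treated 48 h at up to 100 uM in half-log steps. Expression comes from qRT-PCR normalized to endogenous controls.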

Nuclear factor erythroid 2-related factor 2 (Homo sapiens), sequence (Q16236 whole entry, looked up): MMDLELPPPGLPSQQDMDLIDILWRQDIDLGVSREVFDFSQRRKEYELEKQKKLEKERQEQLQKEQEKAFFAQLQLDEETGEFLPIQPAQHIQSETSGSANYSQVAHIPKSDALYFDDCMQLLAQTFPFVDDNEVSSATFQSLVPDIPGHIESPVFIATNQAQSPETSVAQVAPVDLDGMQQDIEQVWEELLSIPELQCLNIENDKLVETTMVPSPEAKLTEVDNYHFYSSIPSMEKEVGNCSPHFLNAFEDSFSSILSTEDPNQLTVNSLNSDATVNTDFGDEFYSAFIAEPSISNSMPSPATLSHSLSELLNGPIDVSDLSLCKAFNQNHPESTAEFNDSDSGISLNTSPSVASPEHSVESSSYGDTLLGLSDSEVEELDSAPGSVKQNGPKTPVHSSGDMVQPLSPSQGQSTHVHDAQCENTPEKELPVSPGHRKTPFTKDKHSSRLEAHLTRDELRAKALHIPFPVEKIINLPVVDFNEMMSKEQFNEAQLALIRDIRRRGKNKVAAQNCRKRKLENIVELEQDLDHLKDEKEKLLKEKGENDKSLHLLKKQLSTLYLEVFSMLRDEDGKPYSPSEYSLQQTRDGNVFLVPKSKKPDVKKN
Nuclear factor NF-kappa-B p105 subunit (Homo sapiens), sequence (P19838 whole entry, looked up): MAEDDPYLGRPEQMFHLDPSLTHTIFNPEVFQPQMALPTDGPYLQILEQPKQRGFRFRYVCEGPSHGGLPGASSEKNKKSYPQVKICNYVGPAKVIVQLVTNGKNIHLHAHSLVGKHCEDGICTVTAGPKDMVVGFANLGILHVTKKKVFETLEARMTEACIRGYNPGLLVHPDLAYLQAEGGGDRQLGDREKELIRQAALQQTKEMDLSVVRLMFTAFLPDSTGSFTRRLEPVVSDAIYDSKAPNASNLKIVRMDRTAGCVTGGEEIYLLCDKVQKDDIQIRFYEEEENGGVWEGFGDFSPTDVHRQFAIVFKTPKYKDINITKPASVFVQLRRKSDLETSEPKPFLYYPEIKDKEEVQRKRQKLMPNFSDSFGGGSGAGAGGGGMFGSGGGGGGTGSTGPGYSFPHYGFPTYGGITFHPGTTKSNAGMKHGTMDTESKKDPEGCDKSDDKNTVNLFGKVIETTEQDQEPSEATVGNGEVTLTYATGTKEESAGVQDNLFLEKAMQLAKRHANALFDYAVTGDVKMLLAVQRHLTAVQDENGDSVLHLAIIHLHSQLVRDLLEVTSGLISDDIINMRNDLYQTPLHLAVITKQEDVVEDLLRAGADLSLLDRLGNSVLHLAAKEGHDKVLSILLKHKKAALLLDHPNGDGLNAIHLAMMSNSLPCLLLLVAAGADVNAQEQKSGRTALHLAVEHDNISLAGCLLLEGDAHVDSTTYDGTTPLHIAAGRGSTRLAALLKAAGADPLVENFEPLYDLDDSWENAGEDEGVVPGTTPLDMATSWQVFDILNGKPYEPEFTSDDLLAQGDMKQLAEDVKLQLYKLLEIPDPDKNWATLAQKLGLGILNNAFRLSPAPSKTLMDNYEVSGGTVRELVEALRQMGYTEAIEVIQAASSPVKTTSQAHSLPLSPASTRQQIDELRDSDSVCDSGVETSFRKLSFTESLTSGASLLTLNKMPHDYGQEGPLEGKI
Signal transducer and activator of transcription 3 (Homo sapiens), sequence (P40763 whole entry, looked up): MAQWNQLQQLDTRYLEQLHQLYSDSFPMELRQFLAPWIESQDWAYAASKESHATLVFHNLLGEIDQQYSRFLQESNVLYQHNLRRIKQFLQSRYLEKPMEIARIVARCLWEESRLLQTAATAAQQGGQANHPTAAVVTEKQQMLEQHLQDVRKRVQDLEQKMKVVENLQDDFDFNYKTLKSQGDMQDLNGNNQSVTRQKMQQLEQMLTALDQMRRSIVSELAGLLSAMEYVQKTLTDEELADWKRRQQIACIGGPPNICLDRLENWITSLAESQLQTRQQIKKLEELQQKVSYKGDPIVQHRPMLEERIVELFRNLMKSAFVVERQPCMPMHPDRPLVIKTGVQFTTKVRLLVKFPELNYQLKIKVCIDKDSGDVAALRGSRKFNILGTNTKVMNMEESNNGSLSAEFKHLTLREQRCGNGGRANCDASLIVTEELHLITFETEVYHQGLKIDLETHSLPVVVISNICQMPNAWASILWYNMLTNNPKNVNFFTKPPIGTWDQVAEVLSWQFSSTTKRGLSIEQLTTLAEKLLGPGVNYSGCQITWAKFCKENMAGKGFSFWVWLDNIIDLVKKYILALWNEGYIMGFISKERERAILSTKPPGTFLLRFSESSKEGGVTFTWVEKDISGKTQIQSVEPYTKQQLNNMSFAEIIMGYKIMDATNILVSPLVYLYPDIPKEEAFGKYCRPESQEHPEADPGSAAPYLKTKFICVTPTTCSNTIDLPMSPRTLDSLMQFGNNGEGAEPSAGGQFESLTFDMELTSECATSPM

Broadly, the AC50 is the concentration giving half of the maximal activity seen. In the case of `COc1ccc(C(c2ccc(OC)cc2)C(Cl)(Cl)Cl)cc1`, the result in [1], in test [2], in test [3], in [5], in [6] and in test [9] was inactive. In test [10], the outcome was inactive. The AC50 in [4] is 84.8 µM (active); in test [7], 12.7 µM (active); in [8], 33.2 µM (active).

Turning to `CCOP(=S)(OCC)SCn1c(=O)oc2cc(Cl)ccc21`, the molecule was classed as inactive in test [2], in [3], in [4], in test [5], in test [6] and in [7]. The result in [8], in test [9] and in test [10] was inactive.

In the case of `Fc1ccc(Oc2ccnc3cc(Cl)cc(Cl)c23)cc1`, the result in test [2], in test [3], in test [6], in test [7], in test [8] and in [9] was inactive. The outcome in test [10] was inactive. For the same molecule, the AC50 in test [4] is 97.8 µM (active); in test [5], 50 µM (active).

For the molecule `C#CCOS(=O)OC1CCCCC1Oc1ccc(C(C)(C)C)cc1` (centres undefined), the call in test [1] and in test [7] was inactive. The AC50 in test [2] was 29.8 µM (active); in [3], 30.7 µM (active); in test [4] it was 20.7 µM (active); in [5], 50 µM (active); in test [6] it was 22.9 µM (active); in test [8], 30.5 µM (active). In addition, the AC50 in test [9] is 36.3 µM (active); in test [10], 29.2 µM (active).

For `Cc1c(F)c(F)c(COC(=O)C2C(/C=C(\Cl)C(F)(F)F)C2(C)C)c(F)c1F` (centres undefined), the molecule was called inactive in [1], in test [2], in [3], in test [5], in test [6] and in [7]. In addition, the call in test [8], in [9] and in test [10] was inactive. Moreover, the AC50 in test [4] is 12.3 µM (active).

With `N#Cc1nn(-c2c(Cl)cc(C(F)(F)F)cc2Cl)c(N)c1S(=O)C(F)(F)F` (centres undefined), the AC50 in test [2] is 11.5 µM (active); in test [4], 19.6 µM (active); in test [5] it was 23.1 µM (active); in [6], 81.6 µM (active); in test [7], 83 µM (active); in test [10] it was 36.2 µM (active). Further, the call in test [3], in [8] and in test [9] was inactive.

With `CCNc1nc(Cl)nc(NC(C)C)n1`, the result in test [1], in test [2], in test [3], in test [4], in [5] and in [6] was inactive. Also, the molecule was classed as inactive in test [7], in [8], in test [9] and in [10].

Turning to `Cc1cc(Cl)ccc1OCC(=O)O`, the outcome in [2], in test [3], in test [4], in [6], in test [7] and in [8] was inactive. The call in test [9] and in [10] was inactive. Also, the AC50 in test [5] is 35.5 µM (active).

For `OC(c1ccc(Cl)cc1)(c1cncnc1)c1ccccc1Cl` (centres undefined), the AC50 was 66.4 µM (active) in [2]; 81.8 µM (active) in [4]; 75.9 µM (active) in test [5]; 44.6 µM (active) in test [7]; 85.2 µM (active) in test [10]. Besides, the molecule was classed as inactive in test [3], in test [6], in test [8] and in test [9].

For the molecule `C=CCC1=C(C)[C@@H](OC(=O)[C@@H]2[C@@H](C=C(C)C)C2(C)C)CC1=O`, the result in [1], in [2], in test [3], in test [5], in [6] and in [7] was inactive. For the same molecule, the molecule was classed as inactive in test [8] and in test [10]. Moreover, the AC50 in test [4] was 50 µM (active).

As for `O=C(O)c1nc(Cl)ccc1Cl`, the result in [2], in test [3], in test [4], in [5], in test [6] and in [7] was inactive. For the same molecule, the molecule was called inactive in [8], in test [9] and in test [10]. For the same molecule, the AC50 in test [5] was 50 µM (active).

As for `CNC(=S)S`, the outcome in test [1], in test [2], in [3], in test [4], in test [5] and in test [6] was inactive. Also, the outcome in test [7], in [8], in [9] and in [10] was inactive.

With `COP(N)(=O)SC` (centres undefined), the molecule was called inactive in test [1], in test [2], in [3], in [4], in [5] and in test [6]. In addition, the outcome in test [7], in [8], in test [9] and in test [10] was inactive.
